# Source: PubChem BioAssay AID504466 (National Center for Advancing Translational Sciences (NCATS), 2011)
# About 4,200 (1.3%) of roughly 330,000 compounds were called active. Roughly 6% stayed inconclusive and do not appear here. Calls follow the shape of the dose curve; as a rule, active = well fitted activation curve with a large enough effect; inconclusive = small, poorly fitted or top-dose-only effect; inactive = no such curve, though single readings can be large or run the other way. The entries come from a sample that favours actives as a whole.
# Experiment: qHTS screen for small molecules that induce genotoxicity in human embryonic kidney (HEK293T) cells expressing luciferase-tagged ELG1; also: nearly all actives have a fitted effect of over 60% in size; as to activity change, positive = activation: % of control where 0% means no effect
# Conditions: HEK293T ELG1-luciferase reporter, luminescence, 16 h; series mostly up to 46 µM; activity change, positive = activation: at the top concentration
# In short: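 Screening used a luciferase reporter fused to human ELG1 in HEK293T cells. Luminescence was read on a CCD plate imager after 16 hr exposure and 30 min ONE-Glo incubation.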
# Potency is read from the fitted curve at half-maximal effect.
Structure (SMILES),"activity change, positive = activation",Potency
C/C(=N\Nc1ncc(Cl)cc1Cl)c1cccs1,–,5.17 µM (active)
O=C(COC(=O)c1ccc(F)cc1)NCC1COc2ccccc2O1 (configuration not stated),-2.33% (inactive),–
CCc1ccc(NC2Nc3cc(C)nn3S2)cc1 (configuration not stated),–,9.2 µM (active)
Cc1cc(C(=O)NCCc2ccc(Cl)cc2)n(-c2ccccc2)n1,-0.508% (inactive),–
O=C(Nc1ccc(C(=O)O)c(O)c1)c1ccccc1,-0.0454% (inactive),–
CCCCNc1c(-c2cccc(Sc3ccc(OC)cc3)c2)nc2ccccn12,-5.54% (inactive),–
Cc1ccc(-n2nc3ccc(NC(=O)/C=C/c4ccco4)cc3n2)cc1C,19.8% (inactive),–
O=C(COC(=O)c1cccnc1Cl)NC12CC3CC(CC(C3)C1)C2,-4.16% (inactive),–
CC(=O)c1sc(N)nc1C,4.58% (inactive),–
O=C(Nc1ccc(NC(=O)c2ccc3c(c2)OCO3)cc1)c1cccc(Cl)c1,14.4% (inactive),–
COc1ccc(-n2ncc3c(SCC(=O)NNC(C)=O)ncnc32)cc1,15.2% (inactive),–
O=C(Nc1cccc(-c2nc3ccccc3[nH]2)c1)c1ccc(C(=O)Nc2cccc(-c3nc4ccccc4[nH]3)c2)cc1,8.18% (inactive),–
c1ccc2[nH]c(-c3nc4ccccc4[nH]3)nc2c1,–,1.03 µM (active)
CCOC(=O)c1c(N)nn(C(=O)c2ccccc2)c1-c1ccccc1,-8.81% (inactive),–
Cc1cc(C)c2nc(NC(=O)C3CCCO3)sc2c1 (configuration not stated),–,3.55 µM (active)
COc1ccc(C2CC(c3cccs3)=Nc3ccccc3S2)cc1OC (configuration not stated),0.582% (inactive),–
C=CC1=C(C(=O)O)N2C(=O)[C@@H](NC(=O)/C(=N\OCC(=O)O)c3csc(N)n3)[C@H]2SC1,0.264% (inactive),–
C=CC(COCc1ccccc1)N(CC(=O)OC)S(=O)(=O)c1cc(Br)ccc1OC (configuration not stated),-1.71% (inactive),–
CC[C@@]1(C(=O)OC)N[C@H](CN(C)C(C)=O)[C@@H]2C(=O)N(C)C(=O)[C@@H]21,1.22% (inactive),–
CC(=O)Nc1ccc(S(=O)(=O)Nc2cccc(NC(=O)C(C)(C)C)c2)cc1,-2.67% (inactive),–
Cc1ccnc(NC(=O)CCNS(=O)(=O)c2ccc(C)c(C)c2)c1,–,1.64 µM (active)
O=C(CC1SC(N2CCOCC2)=NC1=O)Nc1ccccc1F (configuration not stated),3.27% (inactive),–
N#CCCN(C(=O)COC(=O)c1ccc2c(c1)OCCO2)c1ccccc1,0.0128% (inactive),–
O=C(Nc1cccc(S(=O)(=O)N2CCCCC2)c1)c1ccc2c(c1)OCO2,-5% (inactive),–
CN=C(Nc1cccc(S(=O)(=O)N2CCOCC2)c1)c1ccccc1,0.167% (inactive),–

Structure (SMILES),"activity change, positive = activation",Potency
Cc1ccnc(Nc2nc3ccccc3s2)n1,–,2.06 µM (active)
COc1ccc2nc(NC(=O)c3ccc(Br)s3)sc2c1,–,2.82 µM (active)
O=C(NCCC1=CCCCC1)C1CCN(Cc2cnn(-c3ccccc3)c2-n2cccc2)CC1,2.58% (inactive),–
O=C(Nc1ccccc1N1CCOCC1)c1csc2c1CCCC2,0.737% (inactive),–
COc1c(O)cc2oc(-c3ccc(O)c(O)c3)cc(=O)c2c1O,–,20.6 µM (active)
Cc1ccccc1Nc1nc(N)nc(CSc2ccccc2)n1,–,9.2 µM (active)
CN(c1ccccc1)S(=O)(=O)c1ccc(C(=O)N2CCN(c3ccccc3Cl)CC2)cc1,-2.82% (inactive),–
Cc1ccc2nc(NC3=NCN(CCc4ccccc4)CN3)nc(C)c2c1,-4.53% (inactive),–
CCN(C(=O)CSc1nnnn1-c1ccc(OC)cc1)C1CCS(=O)(=O)C1 (configuration not stated),0.218% (inactive),–
COc1ccc(Br)cc1C(=O)NC(=S)Nc1cc(-c2nc3ccccc3[nH]2)ccc1C,0.519% (inactive),–
S=c1[nH]c(-c2cccs2)cn1-c1ccccc1,13% (inactive),–
N#C/C(=C1/CCCN1)c1ccccn1,-2.36% (inactive),–
Cc1cccc(-n2ncc(Cl)c(Cl)c2=O)c1,-13.8% (inactive),–
CN(CCc1ccccc1)C(=O)c1cccc(NC(=O)Cc2ccc([N+](=O)[O-])cc2)c1,-4.52% (inactive),–
CCOc1ccc(C(=O)Nc2ccncc2)cc1,2.31% (inactive),–
Cc1cccc(C)c1Nc1nnc(SCC(=O)NCCCN2CCCC2=O)s1,-2.8% (inactive),–
Cc1nc2cc(-c3ccc(F)cc3)nn2c(N2CCOCC2)c1C,10.7% (inactive),–
Nc1ncnc2c1ncn2[C@@H]1O[C@H](CNCc2cccn2-c2nccs2)[C@@H](O)[C@H]1O,4.38% (inactive),–
O=C(NCc1ccccc1Cl)c1csc2c1CCCCC2,1.64% (inactive),–
Cc1ccc(NC(=O)CN(C)C(=O)c2ccc(Cl)c(S(=O)(=O)NCc3ccco3)c2)cc1,-2.11% (inactive),–
CCCN(CC1CC1)C(=O)COC(=O)c1ccc(C)cc1O,0.402% (inactive),–
COc1ccc(/C=N/Nc2ccccc2C(=O)O)cc1,–,1.3 µM (active)
COC(=O)[C@]1(C)N[C@H](CN(C)C(=O)c2ccc(C(C)(C)C)cc2)[C@@H]2C(=O)N(C)C(=O)[C@@H]21,1.84% (inactive),–
CC(=NNC(=O)c1ccc2nc[nH]c2c1)c1ccc(Br)cc1,2.04% (inactive),–
COc1cc(SC)ccc1C(=O)NNC(=O)C1COc2ccccc2O1 (configuration not stated),0.869% (inactive),–

Structure (SMILES),"activity change, positive = activation",Potency
CCn1c(SCc2ccccc2)nc2cc(OC)c(OC)cc2c1=O,3.09% (inactive),–
O=C1COc2ccc(C(=O)COC(=O)c3ccccc3Cl)cc2N1,0.842% (inactive),–
O=C(CNC(=O)c1n[nH]c2ccccc12)Nc1cc(Cl)ccc1Cl,1.36% (inactive),–
Cc1ccc(OCCCC(=O)NC(C)c2ccccc2)c(C)c1 (configuration not stated),0.0144% (inactive),–
Cc1cc(NC(=O)CSc2ncc(C(F)(F)F)cc2Cl)no1,-0.775% (inactive),–
C/C(=N\NC(=O)OC(C)(C)C)c1ccc[nH]1,–,14.6 µM (active)
Cc1ccnc(SCC(=O)Nc2cccc(S(=O)(=O)N3CCOCC3)c2)n1,-0.227% (inactive),–
CC(C)Sc1ncnc2c1cnn2-c1ccccc1,–,8.2 µM (active)
C[C@@H]1CN([C@H](C)CO)C(=O)c2cc(NC(=O)NC3CCCCC3)ccc2O[C@H]1CN(C)S(C)(=O)=O,-0.246% (inactive),–
Cc1cc(NC(=O)COC(=O)/C=C/c2ccc(C)o2)no1,-0.158% (inactive),–
CC(C)CNS(=O)(=O)c1ccc(C(=O)Nc2ccc3c(c2)OCO3)cc1,4.37% (inactive),–
COc1ccc(CCOC2OC(CO)C(OC(=O)/C=C/c3ccc(O)c(OC)c3)C(O[C@H]3O[C@@H](C)[C@H](O)[C@@H](O)[C@H]3O)C2O)cc1O (some centres not stated),1.06% (inactive),–
CC1CN(C(=S)SCC(=O)c2ccccc2)CC(C)O1 (configuration not stated),14.6% (inactive),–
Nc1ccc(C(=O)Nc2ccccc2N)cc1,–,14.6 µM (active)
CC[C@]12c3[nH]c4cc(CCC(=O)N(C)C)ccc4c3CCN1C(=O)[C@@H](CC(=O)NCCCn1ccnc1)C[C@@H]2C(=O)N1CCN(C(=O)C2CC2)CC1,2.47% (inactive),–
COC(=O)CSc1nc(C)c2ccc(OC)cc2n1,-1.32% (inactive),–
CCC(CO)Oc1cc(NC(=O)c2ccc(Cl)cc2)c2ncn(C(C)C)c2c1 (configuration not stated),5% (inactive),–
CC1O[C@H](OC2C(COC3OC(CO)C(O)[C@H](O)C3O)OC(OC3CC[C@]4(C)C(CC[C@@]5(C)[C@@H]4C=C[C@]46OC[C@@]7(CCC(C)(C)C[C@H]74)C(O)C[C@@]56C)C3(C)C)C(O)C2O)C(O)C(O)C1O (some centres not stated),2.19% (inactive),–
O=C(COC(=O)c1ccc(Br)o1)NC12CC3CC(CC(C3)C1)C2,-1.36% (inactive),–
Cc1occc1C(=O)Nc1cccc(Cn2cccn2)c1,4.11% (inactive),–
O=C(CSC(=S)N1CCOCC1)c1cc(Br)cc(Br)c1O,0.304% (inactive),–
COc1ccccc1NC(=O)C1=C(C)NC(=O)NC1c1ccc(C)s1 (configuration not stated),5.02% (inactive),–
COc1ccc(OC)c(-c2csc(NC(=O)COC(=O)C3CC3)n2)c1,2.55% (inactive),–
C[C@@H](CN1CCC[C@H]1CN1C(N)=NC[C@@H]1Cc1ccccc1)N1C[C@@H](Cc2ccccc2)N(CCCC2CCCC2)C1=N,0.226% (inactive),–
O=C(Oc1ccc(Br)cc1)c1cccnc1,-2.16% (inactive),–

Structure (SMILES),"activity change, positive = activation",Potency
Oc1ccccc1-c1cc(-c2ccc(Cl)cc2)n[nH]1,–,2.31 µM (active)
COc1ccc(C(=O)NCCSc2ccccc2C)cc1,–,4.61 µM (active)
O=C(Nc1sc2c(c1C(=O)O)CCC2)c1ccccc1F,3.4% (inactive),–
NC(=O)COC(=O)/C=C/c1ccc2ccccc2n1,-0.149% (inactive),–
CC(C)C(=O)Nc1cccc(C(=O)Nc2ccc3c(c2)OCO3)c1,–,6.51 µM (active)
Cc1ccsc1C(=O)OCC(=O)NCCc1ccccc1,10.7% (inactive),–
O=C(CSc1ccc(-c2ccc(F)cc2)nn1)Nc1ccc2c(c1)OCCO2,0.784% (inactive),–
O=C(COC(=O)c1ccc2c(c1)OCCO2)NCc1ccccc1Cl,-2.4% (inactive),–
CC(C)CC1NC(=O)c2cc(Cl)ccc2-n2c1nc1ccccc1c2=O (configuration not stated),0.392% (inactive),–
CCCCC(=O)Nc1ccc(C(=O)Nc2cc(C(F)(F)F)ccc2Cl)cc1,10.1% (inactive),–
CC(=O)c1sc(NC(=O)C2=NN(c3ccccc3)C(=O)CC2)nc1C,-0.325% (inactive),–
CN(C(=O)c1cccc(NC(=O)C2CCN(C(=O)OC(C)(C)C)CC2)c1)C1CCC1,-4.07% (inactive),–
CCN(CC)C(=O)[C@H]1C[C@H](CC(=O)NCC23CC4CC(CC(C4)C2)C3)C(=O)N2CCc3c([nH]c4cc(CCC(=O)N(C)C)ccc34)[C@]12C,-0.656% (inactive),–
CC(=O)Nc1ccc(/C=N/NC(=O)c2cccs2)cc1,–,16.4 µM (active)
Cc1oc(-c2ccccc2F)nc1CS(=O)CC(=O)NCCN1CCCCC1C (configuration not stated),-1.89% (inactive),–
CN(C(=O)COC(=O)c1cc(=O)[nH]c2ccccc12)C1CCCCC1,18.4% (inactive),–
N=c1oc2ccccc2cc1C(=O)NCc1ccccc1,17.7% (inactive),–
CCOc1ccc2nc(C(=O)N3CCCC(C)C3)sc2c1 (configuration not stated),–,10.3 µM (active)
O=C(c1cnn2ccccc12)N1CCc2ccccc21,–,4.11 µM (active)
COc1ccc(NC(=S)N2N=CCC2c2ccccc2)cc1 (configuration not stated),–,4.11 µM (active)
COc1ccc2[nH]c3c(c2c1)CCN1C(=O)C(CC(=O)NCCc2ccccn2)C[C@H](C(=O)N2CCOCC2)[C@@]31C (some centres not stated),7.43% (inactive),–
CC[C@]12c3[nH]c4cc(CCC(=O)N(C)C)ccc4c3CCN1C(=O)[C@@H](CC(=O)NCCCN(C)C)C[C@@H]2C(=O)N1CCN(C(=O)c2ccco2)CC1,-3.3% (inactive),–
